Many of the other results were omitted from the sample, so the strongest signals are more common in it than they were.

Assay in all cases: glycan array binding signal (z-score within array); higher = stronger binding
Common to all, as to conditions: glycan notation: IUPAC condensed, linker removed

Experiment [1] deals with Gal3S6S(b1-4)GlcNAc6S. Put shortly: (§1)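 Glycan array data came from 3228 arrays in the Consortium for Functional Glycomics database, and only arrays with an available protein sequence were kept. Glycan names were put into IUPAC-condensed notation, and columns mapping to the same glycan were averaged. The binding signal is a within-array Z-score, averaged across arrays of one protein sequence run at different concentrations or buffers and across linkers. A negative Z-score can be read as non-binding.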

The test system of experiment [2] is Gal6S(b1-4)GlcNAc6S. Put shortly: as §1
The subject of experiment [3] is Gal6S(b1-3)GlcNAc. Put shortly:
as §1

Experiment [4] has as its system Gal4S6S(b1-4)GlcNAc. The procedure, abridged:
as §1

Experiment [5] concerns Gal3S4S(b1-4)GlcNAc. Put shortly:
as §1

Experiment [6] concerns Gal6P(b1-4)GlcNAc. The procedure, abridged: as §1
Experiment [7] deals with Gal6S(b1-3)GlcNAc6S. The procedure, abridged: as §1
Experiment [8] relates to Gal6S(b1-4)Glc6S. The procedure, abridged:
as §1

The subject of experiment [9] is Gal6S(b1-4)Glc. The procedure, abridged:
as §1

Experiment [10] relates to Gal6S(b1-4)GlcNAc. Put shortly:
as §1

“AgI/II Vhelical-GFP (Streptococcus mutans)”: the “glycan array binding signal (z-score)” value in experiment [1] amounted to 1.08; in experiment [2], 2.17. Regarding “SpGH101 (Streptococcus pneumoniae), Q8DR60”, in experiment [3], the “glycan array binding signal (z-score)” value is -0.229. For LcI (Legionella pneumophila), the “glycan array binding signal (z-score)” value in experiment [1] was -0.439. On to Wza (Escherichia coli), P0A930, for which the “glycan array binding signal (z-score)” value in experiment [2] amounted to 0.571. As for “SiiE (Salmonella typhimurium), A0A0H3NVH0”, the “glycan array binding signal (z-score)” value in [4] is -0.799. With AgI/IIC123-GFP (Streptococcus mutans), the “glycan array binding signal (z-score)” value in [5] is -0.466. Regarding Epa22, the “glycan array binding signal (z-score)” value is -0.476 in [5]; -0.491 in [6]; 2.55 in experiment [7]; 1.89 in [3]; 7.08 in [8]; 12.6 in experiment [2]. For the same substance, the “glycan array binding signal (z-score)” value in [9] came out at 1.51. For the substance BambL (Burhholderia ambifaria), Q0B4G1, in [10], the “glycan array binding signal (z-score)” value is -0.314.
